Experimental data: PubChem BioAssay AID624151 (Broad Institute, 2012)
Among all 28,000 compounds or so, about 410 (1.5%) were called active. No stated cut-off is given here; in the data, active means activation above about 52%; inconclusive means no clear call, values can overlap the other calls; inactive means below that. The sample as a whole holds a higher share of actives than the screen did.

Experiment: mutant p53 pathway re-activators, primary screen, cell-based, SW480, luciferase, single point, HTS (AID 624151)
Settings: SW480 PUMA-promoter luciferase, p53 mutant reactivation; at 9.98 µM; stronger effect = higher value
In the case of C[C@@H]1CCCCO[C@@H](CN(C)S(=O)(=O)c2cn(C)cn2)[C@@H](C)CN([C@@H](C)CO)C(=O)c2cc(NC(=O)NC3CCCCC3)ccc2O1, the activation is reported as 16% (inactive).
In the case of Cc1ccnc(NCc2ccc(N(C)C)cc2)c1, the activation is reported as 45.6% (inactive).
For CC(C)Cc1nc(SCC(=O)Nc2ccc3ccccc3c2)n[nH]1, the activation was 9.32% (inactive).
With C[C@@H]1CCCCO[C@@H](CN(C)S(=O)(=O)c2cn(C)cn2)[C@H](C)CN([C@H](C)CO)C(=O)c2cc(NC(=O)NC3CCCCC3)ccc2O1 the activation was 17% (inactive).
With CCCNC(=O)N(C)C[C@H]1Oc2cc(C#CC(C)(C)O)ccc2S(=O)(=O)N([C@H](C)CO)C[C@@H]1C the activation was 14.1% (inactive).
With CCc1ccccc1NC(=O)COc1cc(O)c2c(=O)cc(-c3ccccc3)oc2c1 the activation was -9.5% (inactive).
In the case of Cc1ccc(C)c(OCC(=O)Nc2ccccc2C#N)c1, the activation is reported as 121% (active).
In the case of COc1cccc(C#Cc2cnc3c(c2)C(=O)N([C@@H](C)CO)C[C@H](C)[C@@H](CN(C)C(C)=O)O3)c1, the activation is reported as 1.26% (inactive).
With C[C@H](O)C#Cc1cnc2c(c1)C(=O)N([C@@H](C)CO)C[C@H](C)[C@H](CN(C)C(=O)c1ccccc1)O2 the activation was 10.7% (inactive).
For C[C@@H]1CCCCO[C@H](CN(C)S(C)(=O)=O)[C@@H](C)CN([C@H](C)CO)C(=O)c2cc(NS(=O)(=O)c3ccc(Cl)cc3)ccc2O1, the activation was 2.27% (inactive).
With C[C@@H]1CN([C@@H](C)CO)S(=O)(=O)c2ccc(/C=C/c3ccccc3)cc2O[C@@H]1CN(C)C(=O)Nc1cc(F)ccc1F the activation was -25.7% (inactive).
In the case of Cc1cccc(NC(=O)CSc2nc3c(cc2C#N)CCCCC3)c1, the activation is reported as 90.8% (active).
In the case of Cn1c(SCC(=O)Nc2c(Cl)cccc2Cl)nnc1-c1ccc(NC(=O)c2ccc(F)cc2)cc1, the activation is reported as -1.4% (inactive).
In the case of CCOC(=O)c1c(NC(=S)Nc2cnccn2)sc2c1CCCCCC2, the activation is reported as -14.1% (inactive).
In the case of CC(=O)Oc1ccc(C(=O)N(C(=O)c2ccc(OC(C)=O)cc2)c2cc(C)ccn2)cc1, the activation is reported as 6.89% (inactive).
In the case of CCn1c(SCC(=O)O)nc2sc3c(c2c1=O)CC(C)(C)OC3, the activation is reported as 17.9% (inactive).
With COc1ccc(NC(=O)COc2cc(C)c(Br)c(C)c2)c([N+](=O)[O-])c1 the activation was -11.9% (inactive).
In the case of COc1ccccc1CCNC(=O)c1cnccn1, the activation is reported as 18.5% (inactive).
In the case of CC(=O)OC[C@H]1O[C@@H](Oc2c(-c3ccc(O)c(O)c3)oc3cc(O)cc(O)c3c2=O)[C@H](O)[C@@H](O)[C@@H]1O, the activation is reported as 7.83% (inactive).
In the case of COc1ccc(C(=O)CSc2nnc(-c3cccc(C)c3)n2-c2ccccc2)cc1, the activation is reported as -17.1% (inactive).
In the case of Cc1ccc2oc(C(=O)Nc3nnc(SCc4ccccc4)s3)c(C)c2c1, the activation is reported as 17.4% (inactive).
In the case of Cc1ccc2c(c1)CCCN2S(=O)(=O)c1cc(OCC(N)=O)c(C)cc1Cl, the activation is reported as -21.2% (inactive).
In the case of COc1ccccc1NC(=O)CSc1ncc(-c2ccccc2)nn1, the activation is reported as 36.5% (inactive).
With Cc1ccc(S(=O)(=O)Nc2ccc3c(c2)C(=O)N([C@H](C)CO)C[C@@H](C)[C@H](CN(C)S(=O)(=O)c2ccc(C)cc2)OCCCC[C@@H](C)O3)cc1 the activation was -37.2% (inactive).
In the case of COc1cc(NC(=O)COc2ccc(Cl)cc2C)c(OC)cc1Cl, the activation is reported as 105% (active).
In the case of Cc1ccc(OCC(=O)Nc2cc(-c3nc4cc(C)c(C)cc4o3)ccc2C)cc1, the activation is reported as 39.9% (inactive).
With Cc1ccc(NC(=O)CCCN2C(=O)c3ccccc3C2=O)cc1 the activation was 11.8% (inactive).
With Cc1ccc(-c2nc3cc(NC(=O)COc4ccc([N+](=O)[O-])cc4)ccc3o2)cc1C the activation was 21.6% (inactive).
For COc1cc(NC(=O)COc2ccc(Br)cc2)ccc1NC(=O)c1ccccc1Cl, the activation was 20.3% (inactive).
With COCC#Cc1cnc2c(c1)C(=O)N([C@H](C)CO)C[C@H](C)[C@H](CN(C)C(=O)CCN1CCCCC1)O2 the activation was 6.72% (inactive).
With Cn1nc(CC(=O)Nc2ccc3c(c2)oc2ccccc23)c2ccccc2c1=O the activation was -34.2% (inactive).
With COCC#Cc1ccc2c(c1)O[C@H](CN(C)Cc1ccc3c(c1)OCO3)[C@H](C)CN([C@H](C)CO)S2(=O)=O the activation was 12.5% (inactive).
For Cc1ccc(N(CC(O)CN2C(=O)NC(C)(C)C2=O)S(=O)(=O)c2ccccc2)cc1 (stereo unspecified), the activation was 22.6% (inactive).
In the case of Cc1ccc(C(C)C)cc1OCC(O)Cn1cnc2ccccc21 (stereo unspecified), the activation is reported as -15.4% (inactive).
For COc1c(O)cc2oc(-c3ccc(O)c(O)c3)cc(=O)c2c1O, the activation was 89.5% (active).
For Nc1nnc(SCC(=O)Nc2ccc(F)c(Cl)c2)s1, the activation was -1.2% (inactive).
In the case of O=C(c1ccccc1Br)N1CCN(c2ccc([N+](=O)[O-])c(NCc3cccnc3)c2)CC1, the activation is reported as 1.31% (inactive).
For O=C(NCc1ccccn1)C(=O)Nc1cccc(Cl)c1Cl, the activation was 63.9% (active).
In the case of CNC[C@H]1Oc2ncc(-c3ccccc3C)cc2C(=O)N([C@@H](C)CO)C[C@@H]1C, the activation is reported as 6.16% (inactive).
In the case of C/C=C/c1ccc2c(c1)O[C@H](CN(C)C(=O)Cc1cccnc1)[C@@H](C)CN([C@H](C)CO)S2(=O)=O, the activation is reported as -5.22% (inactive).
With COc1ccc(OC(C)C(=O)Nc2cccnc2)cc1 (stereo unspecified) the activation was -3.84% (inactive).
With CC(=O)c1cccc(NC(=O)C(C)N(c2ccc(C)cc2)S(C)(=O)=O)c1 (stereo unspecified) the activation was 0.89% (inactive).
For C[C@@H]1CN([C@H](C)CO)S(=O)(=O)c2ccc(-c3cncnc3)cc2O[C@H]1CN(C)C(=O)Cc1ccccc1, the activation was -1.41% (inactive).
In the case of CN(c1ccc(C(=O)NCc2ccccn2)cc1)S(C)(=O)=O, the activation is reported as 5.75% (inactive).
For C[C@H]1CN([C@@H](C)CO)C(=O)c2cc(-c3cccc(C(=O)N(C)C)c3)cnc2O[C@H]1CN(C)S(=O)(=O)c1ccccc1, the activation was 10.1% (inactive).
For COc1ccc(NC(=O)CSc2nnnn2C)cc1Cl, the activation was 47.7% (inactive).
In the case of COc1ccc(NC(=O)Nc2ccc3c(c2)[C@@H]2C[C@H](CC(=O)N[C@@H](C)c4ccccc4)O[C@@H](CO)[C@@H]2O3)cc1, the activation is reported as -6.79% (inactive).
In the case of COc1ccccc1-c1nnc(SCC(=O)Nc2ccccc2)o1, the activation is reported as 28.3% (inactive).
In the case of C[C@@H]1CN([C@H](C)CO)C(=O)c2cc(C#Cc3cccnc3)cnc2O[C@@H]1CN(C)Cc1ccc(F)cc1, the activation is reported as 5.15% (inactive).
With Cc1ccc(NC(=O)COc2ccccc2C)c([N+](=O)[O-])c1 the activation was 109% (active).
In the case of C/C=C/c1ccc2c(c1)O[C@H](CN(C)Cc1cccc(F)c1)[C@H](C)CN([C@H](C)CO)S2(=O)=O, the activation is reported as -12.7% (inactive).
With CN(C)c1ccc(NC(=O)CSc2nc3c(c(C(F)(F)F)c2C#N)CCCCCC3)cc1 the activation was -6.67% (inactive).
For COc1ccccc1-n1c(N)cc(=O)nc1SCC(=O)Nc1ccc(Br)cc1, the activation was 3.88% (inactive).
In the case of O=C(CC(C(=O)O)N1CCNCC1)Nc1cccc(Cl)c1 (stereo unspecified), the activation is reported as 13.8% (inactive).
For COc1ccc(OC(C)C(=O)Nc2ccc(OC)c(OC)c2)cc1 (stereo unspecified), the activation was 8.88% (inactive).
In the case of C/C=C/c1cnc2c(c1)C(=O)N([C@@H](C)CO)C[C@H](C)[C@@H](CN(C)C(=O)C1CC1)O2, the activation is reported as -5.73% (inactive).
For COc1ccccc1NC(=O)N(C)C[C@@H]1Oc2ncc(Br)cc2C(=O)N([C@@H](C)CO)C[C@@H]1C, the activation was 3.31% (inactive).
For CNC[C@H]1Oc2cc(C#CC(C)(C)O)ccc2S(=O)(=O)N([C@@H](C)CO)C[C@@H]1C, the activation was 15.9% (inactive).
For C[C@@H]1CN([C@H](C)CO)S(=O)(=O)c2ccc(C#C[C@@H](C)O)cc2O[C@H]1CN(C)C(=O)CC1CC1, the activation was 0.298% (inactive).
For Cc1ccc(S(=O)(=O)N(C)C[C@@H]2Oc3c(NC(=O)C4CC4)cccc3C(=O)N([C@H](C)CO)C[C@@H]2C)cc1, the activation was -8.13% (inactive).
For O=C(CSc1ncnc2sc3c(c12)CCCC3)Nc1ccc(F)c(Cl)c1, the activation was 0.113% (inactive).
In the case of O=C(CSc1nnc(-c2ccco2)n1-c1ccccc1)Nc1ccc(F)cc1, the activation is reported as 7.08% (inactive).
For COc1cccc2cc(C(=O)C3C(=O)C(=O)N(CCN4CCOCC4)C3c3ccc(F)cc3)oc12 (stereo unspecified), the activation was 4.69% (inactive).
In the case of Cn1nnc(NC(=O)COc2ccc(Cl)cc2Cl)n1, the activation is reported as 70.8% (active).
For COc1ccc(OC)c(S(=O)(=O)N(C)CC(=O)Nc2cccc(Cl)c2C)c1, the activation was -5.43% (inactive).
With O=C(COc1ccc2c(=O)c(-c3ccccc3)coc2c1)Nc1ccc(F)cc1 the activation was 5.8% (inactive).
With CCCN(C)C[C@H]1Oc2ncc(C#CCOC)cc2C(=O)N([C@@H](C)CO)C[C@H]1C the activation was 6.77% (inactive).
For Cc1cc(C)cc(OCC(=O)Nc2cccc(-c3nnc(-c4ccccc4)o3)c2)c1, the activation was 90.4% (active).
For O=C(NCc1ccccn1)c1ccccc1C(=O)c1ccccc1, the activation was -9.74% (inactive).
For CCCNC(=O)N(C)C[C@H]1Oc2ncc(-c3ccccc3F)cc2C(=O)N([C@@H](C)CO)C[C@H]1C, the activation was 1.17% (inactive).
In the case of Cc1cccc(NC(=O)CSc2nnc3c4ccccc4nc(-c4ccccc4)n23)c1, the activation is reported as 13.8% (inactive).
With O=C(NCc1ccco1)C1CCCN(S(=O)(=O)c2ccccc2)C1 (stereo unspecified) the activation was -15.8% (inactive).
In the case of Cc1ccc(S(=O)(=O)c2nc(-c3cccs3)oc2NCc2cccnc2)cc1, the activation is reported as -4.49% (inactive).
In the case of CN(C)CCNc1oc(COc2ccc(F)cc2)nc1C#N, the activation is reported as -4.45% (inactive).
For COCC#Cc1cnc2c(c1)C(=O)N([C@H](C)CO)C[C@H](C)[C@@H](CN(C)C(=O)Nc1cc(F)ccc1F)O2, the activation was 13.3% (inactive).
With Cc1cc(=O)oc2cc(OC(C)C(=O)Nc3ccc(Cl)c(C(F)(F)F)c3)ccc12 (stereo unspecified) the activation was 0.711% (inactive).
With CCn1c(SCC(=O)Nc2ccc3c(c2)OCCO3)nnc1-c1ccncc1 the activation was -4.36% (inactive).
In the case of COc1ccc(C(=O)CCC(=O)Nc2ccc(Br)cc2)cc1, the activation is reported as -1.31% (inactive).
With O=C(CSc1nnc(-c2ccc(Br)cc2)o1)Nc1ccc2ccccc2c1 the activation was -20.7% (inactive).
In the case of Cc1cc(C)n2nc(SCC(=O)Nc3ccccc3[N+](=O)[O-])nc2n1, the activation is reported as -13.8% (inactive).
In the case of N#Cc1c(NC(=O)CCn2cnc3ccccc3c2=O)sc2c1CCCC2, the activation is reported as 4.75% (inactive).
